The source of these data is PubChem BioAssay AID651843 (National Center for Advancing Translational Sciences (NCATS), 2012).

This is one part of the list. Results filed as inconclusive are left out. A number with no mark means an inactive call. Calls come from the whole dose curve; as a rule, active = well fitted inhibition curve with a large enough effect; inconclusive = small, poorly fitted or top-dose-only effect; inactive = no such curve, though single readings can be large or run the other way.

The nature of this assay: qHTS Assay for Inhibitors of MBNL1-poly(CUG) RNA binding: Counterscreen HTRF assay. To be noted: His-Menin/biotin-MLL peptide TR-FRET counterscreen; series mostly up to 57.6 µM; activity, negative = inhibition: at the top concentration. The source says:
NIH Chemical Genomics Center [NCGC] NIH Molecular Libraries Probe Production Centers Network [MLPCN] MLPCN Grant: R03 MH087421-01 Assay Submitter (PI): Charles Thornton NCGC Assay Overview: Expanded CTG repeats in the 3' untranslated region of the DM protein kinase (DMPK) gene causes type I myotonic dystrophy (DM1). DM1 is a multi-systemic disease with a prevalence of 1/7000. Clinical features include myotonia, progressive muscle weakness and wasting, cardiac arrhythmia, insulin resistance, hypersomnolence, cataracts, and other symptoms. The pathogenic effect of expanded CTG repeats stems from deleterious effects of the mutant transcript. CUGexp mRNA accumulates in nuclear foci and sequesters proteins of the muscleblind family, of which MBNL1 is the most common family member in skeletal muscles. […] This brings the terbium label within close proximity to XL665 to allow time-resolved fluorescence resonance energy transfer (TR-FRET). […]
This assay uses a ratiometric measurement of TR-FRET binding assay with His-Menin and Biotin-MLL peptide. […] (3) Add 1 ul of 0.22 ng/ul terbium labeled anti-His antibody (0.055 ng/ul final concentration) (4) Add 1 ul of 20 nM streptavidin-XL665 (5 nM final concentration) (5) Incubate 60 min at room temperature (6) Detect the assay plate in a EnVision plate reader (PerkinElmer) with Ex=340 nm, Em1=665 nm and Em2=545 nm.
For orientation: In qHTS, concentration-response curves come from the screen itself.
Regarding `NCCC[C@H](N)CC(=O)N[C@H]1CNC(=O)[C@H]([C@H]2C[C@H](O)NC(N)=N2)NC(=O)/C(=C/NC(N)=O)NC(=O)[C@H](CO)NC(=O)[C@H](CO)NC1=O`, the “activity, negative = inhibition” value is -2.75%.
As to `CCOC(=O)c1c(C)[nH]c2c1-c1ccccc1C(=O)C2=O`, the “activity, negative = inhibition” value was 4.75%.
